Laboratory results as given in ChEMBL document CHEMBL3988442, “University of Dundee, Small-Polar-MMV Screening Library” (2021).
Out of some 38,000 compounds screened, about 1,200 (3.2%) showed an effect of 50% or more. The median lay at about -58%. The sample holds strong results, similar compounds and a random draw of the others, so the mix is not that of the screen.

Each compound was assayed on Plasmodium falciparum (assay: Calibr Malaria Delayed Death Assay SOP). Conditions: concentration 4.99e-06 (unit not given; other assays of the set use mol/L).
Assay type: functional, organism-based
Set-up: scale not given: in the data most compounds retested in dose-response had high values

Row | SMILES | Percent Effect [%]
1 | N[C@@H](C(=O)N1CCN(c2ccccc2Cl)C(=O)C1)c1ccccc1 | -16.48
2 | Cc1csc(CN(C)C(C)C(=O)N2CCc3ccccc3C2)n1 (centres undefined) | -122.6
3 | CCn1nc(C)cc1C(=O)N1C[C@@H]2C[C@@H](c3noc(C)n3)O[C@@H]2C1 | -70.6
4 | CCC(NC(=O)C1CCN(C(C)C)CC1)c1cn2cccnc2n1 (centres undefined) | -73.6
5 | CN1CCC(C2CCN(Cc3cccc(-n4cccn4)c3)CC2)C1 (centres undefined) | 85
6 | CC(c1nc(C(C)(C)C)no1)S(=O)(=O)CC(=O)N(C)C (centres undefined) | -171.7
7 | Cc1cncc(C2CCCN(CC3CCC3)C2)n1 (centres undefined) | -16.18
8 | COc1ccc(C(C(=O)O)N(C)CCN2CCCC2)cc1F (centres undefined) | -71.16
9 | Cc1noc(C(C)C)c1C(=O)NCCCOC(C)C | -142.4
10 | CCS(=O)(=O)CCNC(=O)NC(C)c1cc(C)sc1C (centres undefined) | -122.2
11 | Cc1ccc(C(=O)N2CC[C@]3(C[C@@H](OCc4ccccn4)CO3)C2)nc1.O=C(O)C(F)(F)F.O=C(O)C(F)(F)F | -9.931
12 | COc1ccc(CNC(C)c2ccc(Cl)cc2)c(OC)c1OC (centres undefined) | 80.38
13 | CCN(CC)c1nc(C)cc(C(=O)Nc2ccc(Br)cc2)n1 | -6.909
14 | Cc1noc2ncc(S(=O)(=O)N3CCCC(C)(C)CC3)cc12 | -55
15 | CN1CCO[C@@H]2CN(S(=O)(=O)c3ccccc3F)CC[C@@H]2C1.O=C(O)C(F)(F)F | 48.77
16 | CCN(C(=O)CN1CCCC1c1ccc(OC)cc1)c1ccccc1 (centres undefined) | 17.94
17 | CCn1cc(C2=CCN(CCCOc3ccccc3)CC2)cn1 | 81.92
18 | Cc1ccc2c(c1)C(NC(=O)N(C)C)CC21CCN(C)CC1.O=C(O)C(F)(F)F (centres undefined) | -16.75
19 | Cc1nc(CO[C@H]2CN(Cc3cccs3)[C@@H]3COC[C@H]23)cs1.O=C(O)C(F)(F)F.O=C(O)C(F)(F)F | -73.25
20 | CCc1cc(N2CCC(NCCc3nc(C)c(C)s3)CC2)nc(C)n1 | 38.37
21 | O=C(O)C(F)(F)F.O=C(O)C(F)(F)F.c1csc(CN2CC3(CCN(Cc4ccsc4)C3)C2)n1 | -42.12
22 | Cc1ccc(CN2CCc3ncnc(OC(C)C)c3CC2)s1.O=C(O)C(F)(F)F | -2.65
23 | CCC[C@@H]1CN(C(=O)c2ccccc2C(C)=O)C[C@H]1N(C)C | -122.5
24 | COc1ccccc1C1(CNc2ncc(S(N)(=O)=O)s2)CC1 | -83.98
25 | Cc1ccc(C)c(Oc2ccc(CNC(=O)C3CCC(=O)N3)cn2)c1 (centres undefined) | -45.06
26 | CCC(CC)CN1CCC2(CCCN(c3ncccn3)C2)C1 (centres undefined) | 60.59
27 | Cn1ccnc1CCC1CCCCN1Cc1nccn1C (centres undefined) | 23.43

Row | SMILES | Percent Effect [%]
28 | COc1ccccc1N1CCC(CNCc2cccc(C#N)c2)C1 (centres undefined) | 0.8345
29 | CCC(O)CN1CCN(C(=O)Cc2cc(Cl)ccc2OC)CC1 (centres undefined) | -20.59
30 | CCN(CC)S(=O)(=O)c1ccc2c(c1)N(Cc1ccncc1)C(=O)CS2 | -124.7
31 | Cc1cnccc1-c1cc(NCCO)nc2[nH]ccc12 | -75.39
32 | CCCN1C(=O)CC(N2CCN(c3ccc(F)cc3)CC2)C1=O (centres undefined) | -22.99
33 | N#Cc1cccc(CN2CCn3cc(Cn4cccn4)nc3C2)c1.O=C(O)C(F)(F)F.O=C(O)C(F)(F)F | 78.59
34 | CCOCc1ncn2c1CN(C(=O)Nc1cccc(F)c1)CC2 | -77.13
35 | O=C(Nc1ccccc1)N1C[C@H]2C[C@H](C(=O)N3CCOCC3)[C@@H](C1)O2 | -95.7
36 | Cc1noc(C)c1CNc1c(N2CCCC2)cccc1N1CCCC1 | -39.5
37 | CCCc1nc(CN2CCCC2Cn2cncn2)no1 (centres undefined) | -44.73
38 | Cn1ncc2c(N[C@@H]3C[C@@H]4CC[C@H]3C4)nc(-c3ccncc3)nc21 | -96.32
39 | CCN(C)CC1CCN(C(=O)Nc2ccc(C)cc2)C1 (centres undefined) | -13.91
40 | Cc1n[nH]c(C)c1CNCC(O)c1ccc(F)c(F)c1 (centres undefined) | 14.72
41 | Cc1cccc(-c2[nH]ncc2CNCC2CCN(CC(C)O)CC2)c1 (centres undefined) | -49.15
42 | CN1[C@H](CN2CCCC2)C[C@@H]2CN(Cc3ccoc3)CC[C@@H]21.O=C(O)C(F)(F)F.O=C(O)C(F)(F)F.O=C(O)C(F)(F)F | 57.43
43 | CCN(C)S(=O)(=O)NCC1CCCN(Cc2ccccc2F)C1 (centres undefined) | 74.13
44 | CC1CN(C)c2ccccc2CN1C(=O)c1cc(C#N)cn1C (centres undefined) | -35.84
45 | Cc1cccc(CN2CCc3ncnc(N4CCN(C)CC4)c3CC2)n1.O=C(O)C(F)(F)F.O=C(O)C(F)(F)F | -236.1
46 | Cc1nc(C2CCCNC2)cc(N(Cc2nccn2C)C2CC2)n1 (centres undefined) | 7.981
47 | CN(C)c1nc(N)nc(CN2CCCC(c3ccccc3)CC2)n1 (centres undefined) | 53.37
48 | CC(C)(CNC(=O)C(C)(C)c1ccccc1F)C(N)=O | -90.26
49 | Cn1ncc2c(NC3CCCN(C(=O)C4CC4)C3)nc(C(C)(C)C)nc21 (centres undefined) | -80.8
50 | O=C1CCNc2ccccc2CN1Cc1ccco1 | -58.24
51 | O=C(NC1CC1)c1cc2c(s1)CCN2C(=O)C1CC1 | -64.25
52 | CC(C)OCCC(=O)NCC(c1c(F)cccc1F)N(C)C (centres undefined) | -18.53
53 | Cc1nc(NC2CCN(C(=O)C3CC3)CC2)c2cnn(C)c2n1 | -160.6
54 | CC(C)c1nc(C2CCCN(C(=O)CCn3ccccc3=O)C2)no1 (centres undefined) | -110.1
